# Only some compounds are listed: those with a hit (about 7.8% of all), similar ones and a draw of the others.
# Lassa entry inh = Lassa virus entry inhibition; Lassa virus pseudotype entry inhibition, cell reporter; Potency, µM (doses to about 37.9 µM), for inactives: top-dose activity change, negative = inhibition, actives largely listed as inhibitors; 1.2% of 300,000 active; calls by dose curve; tested in HEK293 cells; further: potency means the concentration at half of the fitted maximal effect; nearly all actives have a fitted effect of over 50% in size
# VACV Venus inh = vaccinia inhibition (Venus reporter); Vaccinia virus Venus reporter expression, fluorescence; Potency, µM (doses to about 36.5 µM), inactives show at the top dose activity change, negative = inhibition, actives largely listed as inhibitors; 0.46% of 330,000 active; calls by dose curve; tested in A549 cells; further: potency means the concentration at half of the fitted maximal effect; nearly all actives have a fitted effect of over 30% in size
# VACV mCherry inh = inhibitors of vaccinia virus infection (mCherry reporter signal); Vaccinia virus mCherry reporter infection, fluorescence; Potency, µM (titrated, usually from 36.5 µM), inactives show at the top dose activity change, negative = inhibition, hits mostly inhibitors; 0.63% of 310,000 active; AID 720579; calls by dose curve; tested in A549 cells; further: potency means the concentration at half of the fitted maximal effect; nearly all actives have a fitted effect of over 35% in size
# Marburg entry inh = blocks Marburg virus binding to or entry into cells; AID 540276; Potency, µM (titrated, usually from 37.8 µM), for the others: at the highest dose activity change, negative = inhibition, most hits filed as inhibitors; Marburg virus pseudotyped entry inhibition, cell reporter; 1.8% of 300,000 active; calls by dose curve; tested in HEK293 cells; further: potency means the concentration at half of the fitted maximal effect
# HCV inh = inhibitors of hepatitis C virus infection | Huh7.5.1 HCVcc-Cre infection, luciferase reporter, 44 h | Potency, µM (series often up to 41.8 µM), for inactives: at the highest dose activity change, negative = inhibition, usual class: inhibitors | 3.4% of 340,000 active; active means well fitted inhibition curve with a large enough effect; inconclusive means small, poorly fitted or top-dose-only effect, or another doubt; inactive means no such curve, though single readings can be large or run the other way; further: potency means the concentration at half of the fitted maximal effect
#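 Reporter virus HCVcc-Cre (~0.5 moi) infects cells exposed to compound; seeding density 1,000 cells/well with 4 h settling beforehand. Luminescence, 15 sec read, taken 44 h post-infection following a 15 min RT substrate incubation.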
# HCMV antiviral = blocks human cytomegalovirus replication. 4.5% of 410,000 active. HFF cells, HCMV-luciferase reporter, 72 h; active compounds read low. activity change, negative = inhibition, % at 57.5 µM; in the data active means activity change below about -60%; inconclusive means no clear call, values can overlap the other calls; inactive means above about -39%
#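 Inhibition of viral replication was scored as loss of reporter luminescence in HFFs infected with HCMV-luciferase (MOI 1 PFU/cell) for 72 h; compounds tested at 2 doses, normalized to buffer and Salinomycin controls.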
# * marks the source's active call; other numbers are inactive results; i = inactive; ? = inconclusive; . = no result shown; ! = not confirmed by another sample; [ ] = remark or other dose. On the % scale 0 is the no-effect control and ±100 the full control effect.
SMILES,Lassa entry inh,VACV Venus inh,VACV mCherry inh,Marburg entry inh,HCV inh,HCMV antiviral
CCOC(=O)C1CCN(c2cc(C)nc3c(-c4ccccc4OC)c(C)nn23)CC1,-5%[46.1 µM],-10%,0%,.,.,-12
CCCCOc1ccc(Br)cc1CSC(=N)N,?,-16%,-26%,?,2µM*,-98*
CCOc1ccc(CCNC(=O)Cn2nc(CC)n3c(cc4c(OC)cccc43)c2=O)cc1OCC,.,-10%,-12%,-13%[46.1 µM],.,5
CCOC(=O)c1c(NC(=O)CSc2c[nH]c3ccccc23)sc2c1CCCC2,?,-25%,?,13µM*,11µM*,-17
CC(=O)N1CCSc2ccc(S(=O)(=O)NCCc3ccc(C)cc3)cc21,7.9µM*,-15%,-20%,?,?,0
O=C(NNc1c(Cl)cc(Cl)cc1Cl)c1cccc([N+](=O)[O-])c1,0%,-7%,-28%,9%,10µM*,-7
Cc1nc(SC(C)C(=O)Nc2ccccc2Cl)cc(-c2ccccc2)n1 (stereo not drawn),?,-6%,-4%,?,.,-70*
Cc1cnc(Nc2nc3ccccc3o2)nc1C(=O)Nc1cccc(C(F)(F)F)c1,0%,.,.,-21%,6.3µM*,-74*
O=C(Nc1nc(-c2cccnc2)cs1)c1cccc([N+](=O)[O-])c1,.,-11%,-16%,20%[46.1 µM],?,?
COc1cc2ccnc(Cc3cccc(OC)c3OC)c2cc1OC,.,-21%,-17%,20%[46.1 µM],?,-72*
CCn1c(SCC(=O)Nc2ccc3c(c2)oc2ccccc23)nnc1-c1ccc(N)cc1,?,.,.,-30%,11µM*,?
CCOC1=CC(=O)N(CCC(=O)NCc2ccc(C)cc2)C1,.,.,.,.,.,2
Oc1ccccc1-n1c(-c2ccccc2)ccc1-c1ccccc1,.,?,?,.,?,-76*
COc1ccccc1-c1cc2c(Nc3cc(OC)c(OC)c(OC)c3)nccc2n1C,.,.,.,.,.,-39
CCOc1ccc(-c2nnc(Nc3ccc(S(N)(=O)=O)cc3)c3ccccc23)cc1,-9%[46.1 µM],-2%,-14%,?,.,2
COc1ccccc1NC(=O)c1sc2ncn(Cc3ccc(C)cc3)c(=O)c2c1C,3%,-9%,i,0%,-22%,?
Cc1ccc(C)c(N2CCN(C(=O)C3CCN(c4nnc(N5CCCC5=O)s4)CC3)CC2)c1,?,-19%,.,?,?,-30
O=C(COc1ccccc1Cl)NCC1(N2CCOCC2)CCCCC1,12%[46.1 µM],-21%,-24%,-24%[46.1 µM],.,-100*
Cc1cc(C(=O)Nc2ccccc2-c2nc(CNC(=O)c3sc(C)nc3C)c(C)o2)c(C)o1,.,6%,-3%,.,.,.
O=C(O)c1cccc(NC(=O)c2cccc(S(=O)(=O)Nc3cccc(F)c3)c2)c1,11%[46.1 µM],-1%,-8%,.,.,33
CC(Sc1ncnc2c1cnn2-c1ccccc1)C(=O)NCC1CCCO1 (stereo not drawn),.,.,.,.,?,-3
CC(C)c1ccc(CN(C)C(=O)c2ccc(S(=O)(=O)NCc3ccco3)cc2)cc1,.,.,.,.,6.3µM*,?
CCOCCCN(Cc1ccco1)C(=O)c1cc2c(=O)[nH]c3ccc(C)cc3c2s1,.,-29%,?,?,?,-63*!
CCn1c2ccccc2c2cc(NC(=O)CSc3nnc(-c4cccc(C)c4)o3)ccc21,-27%,-14%,.,-26%,-3%,-11
O=C(CSc1nc(=O)[nH]c2c1CCCC2)NCc1ccccc1,12%[46.1 µM],-5%[7.34 µM],0%[7.34 µM],.,.,2
SMILES,Lassa entry inh,VACV Venus inh,VACV mCherry inh,Marburg entry inh,HCV inh,HCMV antiviral
Cc1cccc(C(=O)Nc2ccc(N3CCC(CCN4CCOCC4)CC3)c(C(=O)O)c2)c1,2%[46.1 µM],-6%,i,.,.,-31
CCc1nnc(NC(=O)c2ccc(S(=O)(=O)N3CCCC(C)C3)cc2)s1 (stereo not drawn),2%,9%,-5%,8%[46.1 µM],-3%,-2
CCc1c(C)[nH]c2ccc(OC)cc2c1=S,17%,-9%,-14%,-17%[46.1 µM],-14%,-71*
Fc1ccc(NC(=S)NCc2ccccc2Cl)cc1,-3%,-19%,i,38%,-14%,-70*
CCOc1c(Br)cc(C2C=C(C(=O)O)Nc3ncnn32)cc1OC (stereo not drawn),17%[46.1 µM],7%,-2%,?,.,?
Cc1cc(C)c2nc(N(CCCN(C)C)C(=O)c3ccc4c(c3)CCCC4)sc2c1,11µM*,-19%,-10%,?,7.1µM*,?
COc1ccc(CC(=O)Nc2ccc3nc(Nc4cccc(Cl)c4)cc(C)c3c2)cc1,?,?,?,.,.,-102*
Cc1cc(C)c(C#N)c(SCCS(=O)(=O)Cc2ccc(Cl)cc2)n1,-3%,-17%,-18%[1.46 µM],-15%,-19%,-28
CCOC(=O)CN1C(=O)[C@@]2(CC(C)=C[C@@H](COCc3ccccc3)O2)c2ccccc21,?,.,.,7%[14.2 µM],.,.
CCN(CC(=O)NCc1cccs1)C(=O)CCOc1ccccc1C,-6%,-10%,-11%,1%,-7%,-97*
Cc1ccc(NC(=O)c2ccc3c(c2)OCCO3)cc1S(=O)(=O)Nc1cccc(Cl)c1,?,?,-23%,?,10µM*,-33
Cc1ccc(NCC(=O)N/N=C/c2ccncc2)cc1,2%,-10%,-13%,14%[46.1 µM],8%,-2
CC(=O)Nc1ccc(/C(C)=N/NC(=O)C2CC2c2ccccc2)cc1 (stereo not drawn),0.018µM*,-2%,-4%,3%,-20%,-11
Cc1c(C(=O)NCC2CC2)sc2ncnc(NCCN3CCCCC3)c12,.,-1%,i,.,.,.
CCN(CC)CCCN1C(=O)CSC1c1ccc([N+](=O)[O-])cc1 (stereo not drawn),.,.,.,.,12%,-102*
COc1ccc(CCC(=O)NCCS(=O)(=O)N2CCN(c3ccccc3OC)CC2)cc1,.,.,.,.,14µM*,?
O=C(NCCc1ccccc1)C1CCN(c2nc3ccccc3o2)CC1,18%,.,.,1%,-17%,-1
